# According to PubChem BioAssay (NCI):
# The panel holds about 83,000 compounds, 20% with a hit somewhere; the sample as a whole holds those more often.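 Percent growth is the endpoint: 0 to 100 indicates growth inhibition (40 means 60% inhibition), 0 means no net growth, and negative values indicate cell death.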 A number with no mark means an inactive call. The source made the active and inactive calls. The calls were made as follows: active = growth percent below 10; inactive = the rest.
# Tested on: SNB-75 CNS
# Assay: NCI-60 one-dose screen, 48 h (100 = growth as untreated, 0 = no growth, -100 = all killed)
# Settings: 10 µM unless noted
row,SMILES,growth
1,CC(=O)O[C@H]1C(=O)[C@@]2(C)[C@H]([C@H](OC(=O)c3ccccc3)[C@]3(O)C[C@H](OC(=O)[C@H](OC(=O)OCC4COC(C)(C)O4)[C@@H](NC(=O)c4ccccc4)c4ccccc4)C(C)=C1C3(C)C)[C@]1(OC(C)=O)CO[C@@H]1C[C@@H]2O (stereo partly drawn),41.9%
2,CC[C@H](C)[C@H](NC(=O)C12CC(NC(C)=O)(C1)C2)C(=O)N(C)[C@H](C[C@@H](OC(C)=O)c1nc(C(=O)N[C@@H](Cc2ccccc2)C[C@H](C)C(=O)OC)cs1)C(C)C,44.8%
3,CCn1cnc2c(Nc3cccc(Cl)c3)nc(N[C@@H]3CCCC[C@@H]3N)nc21,-5.9% (active)
4,O=C(O)C1C(C(=O)O)C2(Cl)C(Cl)=C(Cl)C1(Cl)C2(Cl)Cl.[Hg] (stereo not drawn),86.6%
5,CC[C@H](C)[C@H](NC(=O)[C@H]1CCCCN1C)C(=O)N(C)[C@H](C[C@@H](OC(C)=O)c1nc(C(=O)N[C@@H](Cc2ccccc2)C[C@H](C)C(=O)OC)cs1)C(C)C,31.8%
6,CN1C(=O)C(=Cc2cn(CCCCCCn3c4ccccc4c(=O)c4ccccc43)c3ccccc23)C(=O)N(C)C1=O,91.4%
7,CC(C)(C)C(=O)OCOP(=O)(OCOC(=O)C(C)(C)C)C1CCCN(O)C1=O (stereo not drawn),47.6%
8,COC(=O)[C@@H](C)C[C@H](Cc1ccc2ccccc2c1)NC(=O)c1csc([C@@H](C[C@H](C(C)C)N(C)C(=O)[C@@H](NC(=O)[C@H]2CCCCN2C)C(C)C)OC(C)=O)n1,42.8%
9,C=C1C(=O)O[C@H]2[C@H]1CC/C(COC(=O)C(=O)c1cn(Cc3ccccc3)c3ccccc13)=C\CC[C@@]1(C)O[C@@H]21,-75.2% (active)
10,CN(CCCCN(C)CCOS(C)(=O)=O)CCOS(C)(=O)=O,88.5%
11,NC(=O)CNc1ccc([As]=[As]c2ccc(NCC(N)=O)cc2)cc1 (stereo not drawn),24.5%

# Tested on: SNB-19 CNS
# Assay: as above
# Settings: 10 µM unless noted
row,SMILES,growth
1,O=NN1CCCc2cccc(O)c21,31%
2,Fc1ccc2c(c1)c(-c1nc(-c3c[nH]c4ncccc34)cs1)cn2CCN1CCOCC1,63.7%
3,CC(=O)Nc1nc2c(s1)CC[C@@]1(C)C2=CC[C@H]2[C@@H]3CC[C@H](O)[C@@]3(C)CC[C@@H]21,62.1%
4,CN(C)CC(C(=O)Cc1ccccc1)c1ccccc1 (stereo not drawn),100%
5,CCOC(=O)[C@@H](C)C[C@H](Cc1ccccc1)NC(=O)c1csc([C@@H](C[C@H](C(C)C)N(C)C(=O)[C@H](CCC(C)C)NC(=O)[C@H]2CCCCN2C)OC(C)=O)n1,39.9%
6,CCCCCCCCCCCCCCCCCC1OC[C@H](COC(=O)O[C@@H](C(=O)O[C@H]2C[C@@]3(O)[C@@H](OC(=O)c4ccccc4)[C@@H]4[C@]5(OC(C)=O)CO[C@@H]5C[C@H](O)[C@@]4(C)C(=O)[C@H](OC(C)=O)C(=C2C)C3(C)C)[C@@H](NC(=O)c2ccccc2)c2ccccc2)O1 (stereo partly drawn),49.6%
7,c1cnc2[nH]cc(-c3csc(-c4cn(CCCCN5CCCCC5)c5ccccc45)n3)c2c1,90.4%
8,C=C1C[C@](OC)([C@H](O)C(=O)N[C@@H](OC)[C@@H]2C[C@@H](O)C(C)(C)[C@@H](C[C@@H](COC)OC)O2)O[C@H](C)[C@@H]1C,-10.7% (active)
9,O=C(Nc1ccc(O)cc1)C(Cl)(Cl)Cl,102%
10,Cc1c(NS(=O)(=O)c2ccccc2)ccc([N+](=O)[O-])c1Cl,61.7%
11,CCCCN1CCCC[C@@H]1C(=O)N[C@H](C(=O)N(C)[C@H](C[C@@H](OC(C)=O)c1nc(C(=O)NC2CCC(C(=O)OC)CC2)cs1)C(C)C)C(C)C (stereo partly drawn),24%
12,Cn1cc(-c2csc(-c3cn(CCCCN4CCCCC4)c4ccc(F)cc34)n2)c2cccnc21,87.1%
13,CC1=C(CN)C2=C(C)C3(CC3)[C@@](C)(O)C(=O)C2=C1,83.2%
14,CC(=O)O[C@H]1C(=O)[C@@]2(C)[C@H]([C@H](OC(=O)c3ccccc3)[C@]3(O)C[C@H](OC(=O)[C@H](OC(=O)OC[C@H]4COC(C)(C)O4)[C@@H](NC(=O)c4ccccc4)c4ccccc4)C(C)=C1C3(C)C)[C@]1(OC(C)=O)CO[C@@H]1C[C@@H]2O,11.9%
15,Cn1cc(-c2csc(-c3cn(CCN4CCOCC4)c4ccc(F)cc34)n2)c2cccnc21,49.2%
16,Brc1ccc2c(c1)c(-c1nc(-c3c[nH]c4ncccc34)cs1)cn2CCN1CCOCC1,71.6%
17,COC(=O)[C@@H](C)C[C@H](Cc1ccccc1)NC(=O)c1csc([C@@H](C[C@H](C(C)C)N(C)C(=O)[C@@H](NC(=O)[C@H]2CCCCN2C)C2CCCCC2)OC(C)=O)n1,64.5%
18,CC(=O)OC1CCC2(C)C(CCC3C2CC(=O)C2(C)C3CC(Sc3ccc(N(CCCl)CCCl)cc3)C2C(C)=O)C1 (stereo not drawn),82.7%
19,COc1ccc(S(=O)(=O)N(Cc2ccc3c(c2)C=CC(C)(C)O3)c2ccccc2)cc1OC,93.7%

row,SMILES,growth
1,CC[C@H](C)[C@H](NC(=O)[C@H]1CCCCN1C)C(=O)N(C)[C@H](CC(=O)c1nc(C(=O)N[C@@H](Cc2ccccc2)C[C@H](C)C(=O)O)cs1)C(C)C,55.5%
2,COC(=O)[C@@H](C)C[C@H](Cc1ccccc1)NC(=O)c1csc([C@@H](C[C@H](C(C)C)N(C)C(=O)[C@@H](NC(=O)C23CC(NC(C)=O)(C2)C3)C2CC2)OC(C)=O)n1,65.3%
3,O=C1CC2(CC3(Cl)C(Cl)=C(Cl)C2(Cl)C3(Cl)Cl)C(=O)O1 (stereo not drawn),106%
4,C[n+]1c(/C=C/c2ccc(N(CCCl)CCCl)cc2)sc2ccccc21,60.9%
5,CC[C@H](C)[C@H](NC(=O)NC(C)(C)C)C(=O)N(C)[C@H](C[C@@H](OC(C)=O)c1nc(C(=O)N[C@@H](Cc2ccccc2)C[C@H](C)C(=O)OC)cs1)C(C)C,47.6%
6,CCCCCCCC[N+](C)(CCCCCCCC)CCCCCCCC,-89.6% (active)
7,CC(=O)O[C@H]1C(=O)[C@@]2(C)[C@H]([C@H](OC(=O)c3ccccc3)[C@]3(O)C[C@H](OC(=O)[C@H](OC(=O)OC[C@@H]4COC(C)(C)O4)[C@@H](NC(=O)c4ccccc4)c4ccccc4)C(C)=C1C3(C)C)[C@]1(OC(C)=O)CO[C@@H]1C[C@@H]2O,12.7%
8,CC(=O)O[C@H]1C(=O)[C@@]2(C)[C@H]([C@H](OC(=O)c3ccccc3)[C@]3(O)C[C@H](OC(=O)[C@H](OC(=O)OCC4COC(C)(C)O4)[C@@H](NC(=O)c4ccccc4)c4ccccc4)C(C)=C1C3(C)C)[C@]1(OC(C)=O)CO[C@@H]1C[C@@H]2O (stereo partly drawn),36.6%
9,CC[C@H](C)[C@H](NC(=O)C12CC(NC(C)=O)(C1)C2)C(=O)N(C)[C@H](C[C@@H](OC(C)=O)c1nc(C(=O)N[C@@H](Cc2ccccc2)C[C@H](C)C(=O)OC)cs1)C(C)C,50.9%
10,CCn1cnc2c(Nc3cccc(Cl)c3)nc(N[C@@H]3CCCC[C@@H]3N)nc21,7.42% (active)
11,O=C(O)C1C(C(=O)O)C2(Cl)C(Cl)=C(Cl)C1(Cl)C2(Cl)Cl.[Hg] (stereo not drawn),96.9%
12,CC[C@H](C)[C@H](NC(=O)[C@H]1CCCCN1C)C(=O)N(C)[C@H](C[C@@H](OC(C)=O)c1nc(C(=O)N[C@@H](Cc2ccccc2)C[C@H](C)C(=O)OC)cs1)C(C)C,31.4%
13,CN1C(=O)C(=Cc2cn(CCCCCCn3c4ccccc4c(=O)c4ccccc43)c3ccccc23)C(=O)N(C)C1=O,104%
14,CC(C)(C)C(=O)OCOP(=O)(OCOC(=O)C(C)(C)C)C1CCCN(O)C1=O (stereo not drawn),2.57% (active)
15,COC(=O)[C@@H](C)C[C@H](Cc1ccc2ccccc2c1)NC(=O)c1csc([C@@H](C[C@H](C(C)C)N(C)C(=O)[C@@H](NC(=O)[C@H]2CCCCN2C)C(C)C)OC(C)=O)n1,51.8%
16,C=C1C(=O)O[C@H]2[C@H]1CC/C(COC(=O)C(=O)c1cn(Cc3ccccc3)c3ccccc13)=C\CC[C@@]1(C)O[C@@H]21,3.39% (active)
17,CN(CCCCN(C)CCOS(C)(=O)=O)CCOS(C)(=O)=O,94.7%
18,NC(=O)CNc1ccc([As]=[As]c2ccc(NCC(N)=O)cc2)cc1 (stereo not drawn),48.6%
